# Rows were chosen to be rich in hits. Some 2.1% of all compounds tested hit in one or more screens of this group.
# D2 PAM-1 = Beta-Arrestin HTS for Positive Allosteric Modulators of the Human D2 Dopamine Receptor: Potentiators. hit rate 0.23% among 360,000. potentiation, % (no concentration beside the values). DiscoveRx D2 beta-arrestin cells, luminescence, 90 min; 100% = 57 uM dopamine signal. D(2) dopamine receptor (Homo sapiens), P14416. AID 624464, 2012; in the data active = potentiation above about 50%; inconclusive = mostly about 30% to 49%
#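 PathHunter beta-arrestin assay in DiscoveRx D2 cells. Compounds were added with an EC20 of dopamine (50 nM final) for 90 min at 37 deg C. Luminescence was read 1 h after detection reagent, with 57 uM dopamine as the EC100 control.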
# D2 PAM-2 = HTS Assay for Positive Allosteric Modulators of the Human D2 Dopamine Receptor: Primary Screen for Potentiators | D(2) dopamine receptor (Homo sapiens), P14416 | HEK293 T-REx D2, calcium flux, EC20 dopamine potentiation | potentiation, % at 10 µM | hit rate 0.34% among 340,000 | AID 485347, 2010;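 active = potentiation over 3 SD above the plate norm, cut at about 30% in these data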; also: 0% is about no effect
#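 Potentiation of an EC20 dopamine calcium response measured kinetically over 180 s, after a preceding 180 s compound-only read flagging agonists. Cells: inducible Hek293 Trex D2 line, 4000/well, cultured overnight at 30 C before dye loading.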
# D2 ag-1 = Beta-Arrestin HTS for Positive Allosteric Modulators of the Human D2 Dopamine Receptor: Agonists | D(2) dopamine receptor (Homo sapiens), P14416 | DiscoveRx PathHunter D2 beta-arrestin, luminescence, 90 min; 100% = 57 uM dopamine signal | activation, % (test concentration not listed) | hit rate 0.084% among 360,000 | AID 624465, 2012; in the data active = activation above about 40%; inconclusive = between about 15% and that limit
#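 Agonist mode: compounds alone added to overnight-plated D2 PathHunter cells for 90 min at 37 C, with 57 uM final dopamine (EC100) defining full response. Beta-arrestin recruitment detected by chemiluminescent reagent, read after 1 h at ambient temperature.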
# D2 antagonist = HTS Assay for Allosteric Antagonists of the Human D2 Dopamine Receptor: Primary Screen for Antagonists; hit rate 2% among 340,000; inhibition, % at 10 µM; HEK293 TREx D2 cells, calcium flux, dopamine EC80; D(2) dopamine receptor (Homo sapiens), P14416; in the data active = inhibition above about 30%; inactive = below that, where a call was filed; also: 0% is about no effect
#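 Read-out: kinetic calcium fluorescence (1 cycle/s) in inducible HEK293 T-REx D2 cells after an EC80 dopamine addition that followed 180 s compound preincubation. Loss of the dopamine response indicates antagonism.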
# D2 ag-2 = HTS Assay for Allosteric Agonists of the Human D2 Dopamine Receptor: Primary Screen for Agonists | D(2) dopamine receptor (Homo sapiens), P14416 | HEK293 T-REx D2 cells, calcium flux agonist mode | activation, % at 2 µM | hit rate 0.53% among 340,000 | AID 485358, 2010;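 active = activation over 3 SD above normal in the single-dose calcium agonist read, cut at about 30% in these data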; also: 0% is about no effect
#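 Agonism scored from kinetic calcium signal (1 read/sec, 180 s) following compound pin transfer, after a 10 s baseline. Cells: HEK293 Trex line expressing inducible D2 receptor coupled to calcium, dye-loaded after overnight culture at 30 C.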
# LDHA block = qHTS assay for inhibitors of human lactate dehydrogenase | hit rate 0.15% among 480,000 | purified LDHA, NADH/diaphorase-resazurin fluorescence; stronger effect = lower value | activity change, % (values are at about 110 or 230 µM) | L-lactate dehydrogenase A chain (Homo sapiens), P00338; in the data active = activity change below about -30%; inconclusive = mostly about -25% to -30%;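 also: plate controls were DMSO wells for no effect and wells without enzyme for full effect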
#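 Resorufin fluorescence (ex540/em590), read at 0 and 20 min after diaphorase/resazurin addition, reports the NADH left after a 5 min room-temperature reaction of 2 nM human LDH5 with 0.06 mM NADH and 0.2 mM pyruvate.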
# D3 ag = qHTS of D3 Dopamine Receptor Agonist: D3 Dopamine Receptor B-arrestin Agonist Confirmatory Assay. Potency, µM (series often up to 76.9 µM), for inactives: at the highest dose activation, actives largely listed as activators. hit rate 4% among 2,300. DiscoveRx D3 beta-arrestin cells, luminescence, 90 min. shares compounds with D2 ag-2. AID 720506, 2013;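 also: potency is read from the fitted curve at half-maximal effect; 100% = dopamine control response; nearly all actives have a fitted effect of over 70% in size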
# Target sequence (P35462 whole entry, looked up): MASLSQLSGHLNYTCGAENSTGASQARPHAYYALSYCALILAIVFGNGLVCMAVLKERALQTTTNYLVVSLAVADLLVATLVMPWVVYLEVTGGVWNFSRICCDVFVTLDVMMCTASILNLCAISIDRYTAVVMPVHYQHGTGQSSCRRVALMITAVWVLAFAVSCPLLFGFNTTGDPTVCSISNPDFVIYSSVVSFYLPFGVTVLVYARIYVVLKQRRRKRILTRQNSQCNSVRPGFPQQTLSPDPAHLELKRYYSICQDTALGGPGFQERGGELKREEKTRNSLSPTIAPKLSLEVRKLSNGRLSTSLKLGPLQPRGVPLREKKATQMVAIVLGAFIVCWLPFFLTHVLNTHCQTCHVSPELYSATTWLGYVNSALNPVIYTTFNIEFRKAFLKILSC
# D2 ag-3 = qHTS of D3 Dopamine Receptor Agonist: D2 Dopamine Receptor B-arrestin Agonist Counterscreen; shares compounds with D2 ag-2; DiscoveRx PathHunter D2 beta-arrestin, luminescence, 90 min; response scale: percent relative to full dopamine signal; Potency, µM (titrated, usually from 76.9 µM), without a hit: at the highest dose activation, usual class: activators; hit rate 5.9% among 2,300; AID 720507, 2013; also: potency is read from the fitted curve at half-maximal effect; % of control where 0% means no effect; nearly all actives have a fitted effect of over 70% in size
# An asterisk follows results filed as active; ? = inconclusive; . = no result given. Unless noted, calls follow the shape of the dose curve; as a rule, active = well fitted activation curve with a large enough effect; inconclusive = small, poorly fitted or top-dose-only effect; inactive = flat fitted curve, though single readings scatter.
SMILES,D2 PAM-1,D2 PAM-2,D2 ag-1,D2 antagonist,D2 ag-2,LDHA block,D3 ag,D2 ag-3
CC(C)n1cc(C(=O)N2CCCC(N3CCN(c4cccc(Cl)c4)CC3)C2)cn1 (stereo not drawn),-10.4,-12.5,2.7,8.4,52.4*,-3.6,5.8%,8.5%
FC(F)Oc1ccc(NC(=S)NCCc2ccccc2)cc1,.,.,.,.,.,2.1,.,.
O=C1C2CC=CCC2C(=O)N1c1ccc(N2CCN(c3ccccn3)CC2)c([N+](=O)[O-])c1 (stereo not drawn),7.0,-22.0,1.9,17.7,26.4,3.7,?,8.5%
O=C(Cc1c(Cl)cccc1Cl)OCc1cccc([N+](=O)[O-])c1,.,.,.,.,.,1.1,.,.
COC(=O)c1[nH]c(C)c(/C(O)=C2\C(=O)C(=O)N(CCCn3ccnc3)C2c2ccccc2F)c1C (stereo not drawn),.,.,.,.,.,2.7,.,.
CN1/C(=C/C=C(/C#N)C(N)=O)C(C)(C)c2ccccc21,-19.3,.,-6.9,.,.,-2.0,.,.
O=C(CCN1CCN(c2ccccc2F)CC1)Nc1ccccc1F,-19.4,-2.0,7.5,86.4*,55.0*,-8.4,?,?
Cc1ccc(-c2ccc(C=O)o2)cc1,.,.,.,.,.,-9.2,.,.
Cc1ccc(S(=O)(=O)NCCC(=O)NCCCSc2ccccc2)cc1,-3.7,8.4,-2.9,-12.2,-2.1,1.2,1.0%,5.2%
Nc1ccc(N2CCN(CCCCN3C(=O)C4CCCN4C3=O)CC2)cc1 (stereo not drawn),-15.6,-17.0,6.1,42.4*,63.1*,18.9,23.2%,15.3%
Cc1ccccc1C(=O)Nc1nnc(SC(C)C)s1,-29.0,-2.6,1.1,29.0,17.9,-11.7,-3.0%,-1.3%
O=C(CCN1CCN(c2ccccc2)CC1)NNC(=O)c1cccc2ccccc12,-17.8,-16.2,?,85.3*,73.7*,-4.6,?,18.3%
COc1cccc(C2CC(=O)Nc3cc4c(cc32)CCC4)c1 (stereo not drawn),-3.7,12.5,-6.7,10.2,-1.3,-1.6,22.6%,10.3%
O=C(O)Cc1cc(Cl)c2c(c1)OCCCO2,.,.,.,.,.,0.8,.,.
COc1ccc(C(=O)N2CCC(N3CCN(c4ccccc4)CC3)CC2)cc1OC,-20.8,-12.1,6.0,25.8,40.8*,-23.0,12.1%,17.5%
COc1ccc(OC)c(NC(=O)C2CCCN(S(=O)(=O)c3c(C)noc3C)C2)c1 (stereo not drawn),-4.3,-14.7,-0.5,43.7*,-0.3,4.5,13.9%,6.0%
COc1ccccc1/C=N/NC(=O)c1ccc(CN2C(=O)c3cccc4cccc2c34)cc1,-5.4,-7.9,-4.1,-13.1,0.3,-9.4,-3.6%,1.9%
O=[N+]([O-])c1cccnc1N1CCN(Cc2ccc3c(c2)OCO3)CC1,10.3,-25.2,43.9*,92.3*,89.2*,-7.6,-4.9%,?
O=C(CCc1ncc(-c2ccc(Cl)cc2)o1)NC12CC3CC(CC(C3)C1)C2,.,.,.,.,.,5.0,.,.
Cc1cc(C(=O)NNC(=O)c2ccc(C(F)(F)F)cc2)no1,-5.6,1.1,-1.4,18.6,0.8,-2.8,-5.9%,-6.1%
COc1ccc(/C=C/C(=O)NC(=S)NN2CCCCC2c2cccnc2)cc1OC (stereo not drawn),-7.5,-18.9,-1.6,-4.4,49.0*,5.1,4.0%,1.8%
Cc1ccc(S(=O)(=O)N2CCN(CCOc3ccccc3)CC2)cc1,-16.4,-24.1,7.8,15.8,50.4*,-1.1,26.0%,9.5%
Cc1ccc2c(CN(Cc3cccs3)C(C)C)cc(=O)oc2c1,.,.,.,.,.,0.8,.,.
CCCCn1c(N)c(N(CC)C(=O)c2cccc(OCc3ccccc3)c2)c(=O)[nH]c1=O,4.8,-11.7,8.0,7.9,-0.4,-12.6,20.5%,-3.0%
Cc1cc(C)n2nc(C(=O)OCC(=O)Nc3ccc(C)c(F)c3)nc2n1,-6.4,.,2.3,.,.,-10.3,.,.
SMILES,D2 PAM-1,D2 PAM-2,D2 ag-1,D2 antagonist,D2 ag-2,LDHA block,D3 ag,D2 ag-3
CCc1c(C)sc(NC(=O)C2CC2c2ccccc2)c1C#N (stereo not drawn),.,.,.,.,.,1.1,.,.
Nc1c(Cl)cc(-c2[nH]c3cc(C(=O)NCCO)ccc3c(=O)c2O)cc1Cl,3.0,2.6,3.3,9.4,-0.4,6.7,25.4%,2.3%
Nc1nonc1-n1nnc(C(=O)N/N=C/c2ccc(Br)cc2)c1-c1ccc2c(c1)OCO2,2.7,18.3,-5.1,41.3*,12.2,1.5,3.5%,6.6%
OCCNC(=S)Nc1ccc(F)cc1,.,.,.,.,.,1.0,.,.
Cc1cccc(N2CCN(CC(O)COCc3cccs3)CC2)c1C (stereo not drawn),-12.2,-16.0,4.0,70.5*,56.1*,-9.5,0.316µM*,12.7%
O=C(NCC1CCCO1)/C(=C\c1cccc([N+](=O)[O-])c1)NC(=O)c1ccccc1 (stereo not drawn),-3.3,-2.1,-2.5,10.5,0.1,-2.1,-10.0%,-5.2%
O=C(Nc1ccc(F)cc1)C1CC2CCC1C2 (stereo not drawn),-3.6,.,13.0,.,.,-10.4,-10.3%,-5.8%
Cc1cccc(SC2CCN(Cc3nc(CC4CC4)no3)CC2)c1,4.8,2.3,2.6,-14.9,1.0,1.5,.,.
Cc1ccc(CN2CCN(c3cccc4[nH]ccc34)CC2)cc1,-24.9,-21.4,?,72.3*,72.6*,2.3,-5.1%,?
COC(=O)c1cc(NC(=O)CC2Oc3ccccc3NC2=O)cc(C(=O)OC)c1 (stereo not drawn),1.6,3.9,-0.9,2.3,26.3,-9.6,-0.3%,0.1%
CC(Sc1nc2ccccc2[nH]1)C(=O)Nc1ccc2c(c1)OCCO2 (stereo not drawn),-16.4,-8.4,-2.4,65.8*,0.5,0.5,-11.8%,-4.9%
COc1cc(/C=C(/C#N)C(=O)O)cc(Cl)c1OC(C)C,.,.,.,.,.,6.0,.,.
Cn1c(=O)c2nc(SCC(=O)O)n(CCc3ccccc3)c2n(C)c1=O,.,.,.,.,.,-3.3,.,.

# Screens as filed in PubChem BioAssay.
